# Test results taken from PubChem BioAssay (NCATS).
# Records with an inconclusive call do not appear. Where a call stands in place of a potency, no number is given. Unmarked numbers belong to inactive results. Calls of active or inactive are those of the source. Calls follow the shape of the dose curve; as a rule, active = well fitted curve in the direction sought with a large enough effect; inconclusive = small, poorly fitted or top-dose-only effect, or another doubt; inactive = no such curve, though single readings can be large; an effect the other way counts as inactive or inconclusive.
# Legend:
# CRL-7250 = normal cell line; assay: Cytotoxic Profiling of Annotated Libraries Using Quantitative High-Throughput Screening (AID 1296008); details: Five cell lines viability, CellTiter-Glo ATP luminescence, 48-72 h; max response: active compounds read low; also: nearly all actives have a fitted effect of over 60% in size; also: potency is read from the fitted curve at half-maximal effect
# Procedure, shortened: (§1)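 Cytotoxicity was measured as CellTiter-Glo ATP luminescence, read after 10 min at room temperature. Compound treatment of the cells lasted 48 or 72 hr at 37 degrees Celsius in a qHTS format.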
# HaCat [1] = assay: as above; details: Five cell lines viability, CellTiter-Glo ATP luminescence, 48-72 h; max response: active compounds read low
# Procedure, shortened: as §1
# KB-3-1 = assay: as above; details: Five cell lines viability, CellTiter-Glo ATP luminescence, 48-72 h; max response: active compounds read low
# Procedure, shortened: as §1
# C33A = assay: Primary qHTS to identify gynecologic anti-cancer compounds using libraries of approved drugs and bioactive compounds (AID 1345084); details: Gynecologic cancer cell panel viability, ATPlite luminescence, 48 h; series mostly up to 57.5 µM; also: nearly all actives have a fitted effect of over 55% in size
# Procedure, shortened: (§2)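 Five-concentration response, 48 h; readout is ATP-driven luciferase luminescence.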
# CAOV3 = assay: as above; details: Gynecologic cancer cell panel viability, ATPlite luminescence, 48 h; series mostly up to 57.5 µM
# Procedure, shortened: as §2
# CASKI = assay: as above; details: Gynecologic cancer cell panel viability, ATPlite luminescence, 48 h; series mostly up to 57.5 µM
# Procedure, shortened: as §2
# Es-2 = assay: as above; details: Gynecologic cancer cell panel viability, ATPlite luminescence, 48 h; series mostly up to 57.5 µM
# Procedure, shortened: as §2
# HeLa = assay: as above; details: Gynecologic cancer cell panel viability, ATPlite luminescence, 48 h; series mostly up to 57.5 µM
# Procedure, shortened: as §2
# Hek293T = assay: as above; details: Gynecologic cancer cell panel viability, ATPlite luminescence, 48 h, control line for the selectivity index; series mostly up to 57.5 µM
# Procedure, shortened: as §2
# JEG-3 = assay: as above; details: Gynecologic cancer cell panel viability, ATPlite luminescence, 48 h; series mostly up to 57.5 µM
# Procedure, shortened: as §2
# OV90 = assay: as above; details: Gynecologic cancer cell panel viability, ATPlite luminescence, 48 h; series mostly up to 57.5 µM
# Procedure, shortened: as §2
# PA-1 = assay: as above; details: Gynecologic cancer cell panel viability, ATPlite luminescence, 48 h; series mostly up to 57.5 µM
# Procedure, shortened: as §2
# SKOV3 = assay: as above; details: Gynecologic cancer cell panel viability, ATPlite luminescence, 48 h; series mostly up to 57.5 µM
# Procedure, shortened: as §2
# HACAT [2] = assay: qHTS assay to identify novel small-molecules to repurpose for Merkel cell carcinoma treatment (AID 1296009); details: MCC and control cell lines, CellTiter-Glo viability, 72 h; at 44.8 µM (top of the series) unless noted; also: nearly all actives have a fitted effect of over 60% in size
# Procedure, shortened: (§3)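 After compound transfer in DMSO, plates were kept 72 hr at 37 degree celsius. Luminescent ATP signal from CellTiter-Glo served as viability measure, normalized against DMSO and no-cell controls.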
# NIH3T3 [3] = assay: Cytotoxic Profiling of Annotated Libraries Using Quantitative High-Throughput Screening (AID 1296008); details: Five cell lines viability, CellTiter-Glo ATP luminescence, 48-72 h; max response: active compounds read low; also: nearly all actives have a fitted effect of over 60% in size; also: potency is read from the fitted curve at half-maximal effect
# Procedure, shortened: as §1
# NIH3T3 [4] = assay: qHTS assay to identify novel small-molecules to repurpose for Merkel cell carcinoma treatment (AID 1296009); details: MCC and control cell lines, CellTiter-Glo viability, 72 h; series mostly up to 44.8 µM; also: nearly all actives have a fitted effect of over 60% in size
# Procedure, shortened: as §3
smiles,measurement,setting,value
COc1ccc(C2(CNC(=O)c3ccc(NC(=O)c4ccco4)cc3)CCOCC2)cc1,max response,CRL-7250,-30.6%
same,max response,HaCat [1],-26.6%
same,max response,KB-3-1,8.83%
same,Potency,C33A,inactive
same,Potency,CAOV3,inactive
same,Potency,CASKI,inactive
same,Potency,Es-2,inactive
same,Potency,HeLa,inactive
same,Potency,Hek293T,inactive
same,Potency,JEG-3,inactive
same,Potency,OV90,inactive
same,Potency,PA-1,inactive
same,Potency,SKOV3,inactive
CCN(CCNC(=O)Nc1ccccc1Br)c1cccc(C)c1,max response,CRL-7250,-1.67%
same,max response,HaCat [1],0.35%
same,max response,KB-3-1,2.25%
same,Potency,CAOV3,inactive
same,Potency,CASKI,inactive
same,Potency,Es-2,inactive
same,Potency,HeLa,inactive
same,Potency,Hek293T,inactive
same,Potency,OV90,inactive
same,Potency,PA-1,inactive
same,Potency,SKOV3,inactive
CCCCCc1ccc(/C=C/C(=O)Nc2cc(Cl)ccc2C(=O)O)cc1,max response,CRL-7250,-6.38%
same,max response,HaCat [1],-35.2%
same,max response,KB-3-1,-3.71%
same,Potency,C33A,inactive
same,Potency,CAOV3,inactive
same,Potency,CASKI,inactive
same,Potency,Es-2,inactive
same,Potency,HeLa,inactive
same,Potency,Hek293T,inactive
same,Potency,JEG-3,inactive
same,Potency,OV90,inactive
same,Potency,PA-1,inactive
same,Potency,SKOV3,inactive
Cc1c(NC(=O)c2cc3c(s2)CCCC3)cccc1-c1cn(C)c(=O)c(Nc2ccc(C3C(=O)N(C)CCN3C)cc2)n1 (centres undefined),max response,CRL-7250,-5.13%
same,outcome,HaCat [1],inactive
same,outcome,KB-3-1,inactive
same,outcome,HACAT [2],inactive
same,Potency,C33A,inactive
same,Potency,Es-2,inactive
same,Potency,Hek293T,inactive
NCC(CNc1nc(Nc2cccc(NC(=O)N3CCCC3)c2)ncc1I)C(=O)c1cccs1 (centres undefined),max response,CRL-7250,-26%
same,outcome,HaCat [1],inactive
same,Potency,KB-3-1,11.6 µM (active)
same,outcome,HACAT [2],inactive
same,Potency,C33A,inactive
same,Potency,CASKI,inactive
same,Potency,Es-2,inactive
same,Potency,HeLa,inactive
same,Potency,Hek293T,inactive
same,Potency,JEG-3,inactive
same,Potency,OV90,inactive
same,Potency,PA-1,inactive
same,Potency,SKOV3,inactive
O=C(NCCN1CCC(n2c(=O)[nH]c3ccccc32)CC1)c1ccc2ccccc2c1,max response,CRL-7250,1.03%
same,max response,HaCat [1],-42.4%
same,max response,KB-3-1,-2.44%
same,Potency,C33A,inactive
same,Potency,CAOV3,inactive
same,Potency,CASKI,inactive
same,Potency,Es-2,inactive
same,Potency,HeLa,inactive
same,Potency,Hek293T,inactive
same,Potency,JEG-3,inactive
same,Potency,PA-1,inactive
same,Potency,SKOV3,inactive
Cc1c(Cl)cccc1S(=O)(=O)Nc1nc(NCCc2ccccc2)nc2c1CN(Cc1ccccc1)CC2,max response,CRL-7250,4.69%
same,outcome,HaCat [1],inactive
same,outcome,NIH3T3 [3],inactive
same,outcome,HACAT [2],inactive
same,Potency,NIH3T3 [4],inactive
same,Potency,C33A,inactive
same,Potency,CAOV3,inactive
same,Potency,CASKI,inactive
same,Potency,Es-2,inactive
same,Potency,HeLa,inactive
same,Potency,Hek293T,inactive
same,Potency,JEG-3,inactive
same,Potency,OV90,inactive
same,Potency,PA-1,inactive
same,Potency,SKOV3,inactive
COc1cc(C(=O)O)ccc1NC(=O)C1NC(CC(C)(C)C)C(C#N)(c2ccc(Cl)cc2F)C1c1cccc(Cl)c1F (centres undefined),max response,CRL-7250,-18.8%
same,outcome,HaCat [1],inactive
same,max response,NIH3T3 [3],-5.77%
same,outcome,HACAT [2],inactive
same,Potency,C33A,inactive
same,Potency,CAOV3,inactive
same,Potency,CASKI,inactive
same,Potency,Es-2,inactive
same,Potency,HeLa,inactive
same,Potency,Hek293T,inactive
same,Potency,JEG-3,inactive
same,Potency,OV90,inactive
same,Potency,PA-1,inactive
same,Potency,SKOV3,inactive
CCCn1cc2c(nc(NC(=O)Nc3ccc(OC)cc3)n3nc(-c4ccco4)nc23)n1,max response,CRL-7250,4.71%
same,outcome,HaCat [1],inactive
same,outcome,NIH3T3 [3],inactive
same,outcome,HACAT [2],inactive
same,Potency,NIH3T3 [4],inactive
same,Potency,C33A,inactive
same,Potency,CAOV3,inactive
same,Potency,CASKI,inactive
same,Potency,Es-2,inactive
same,Potency,HeLa,inactive
same,Potency,Hek293T,inactive
same,Potency,JEG-3,inactive
same,Potency,OV90,inactive
same,Potency,PA-1,inactive
O=C(NO)c1ccc(CC(=O)N(CCO)c2ccccc2)cc1,max response,CRL-7250,0.727%
same,outcome,HaCat [1],inactive
same,max response,NIH3T3 [3],-4.33%
same,outcome,HACAT [2],inactive
same,Potency,C33A,inactive
same,Potency,CASKI,inactive
same,Potency,Es-2,inactive
same,Potency,HeLa,inactive
same,Potency,Hek293T,inactive
same,Potency,OV90,inactive
C/C=C/CCC1Cc2cc(O)c(CCCC)c(O)c2C(=O)O1 (centres undefined),outcome,CRL-7250,inactive
same,outcome,HaCat [1],inactive
same,max response,NIH3T3 [3],2.45%
same,outcome,HACAT [2],inactive
same,Potency,C33A,inactive
same,Potency,CAOV3,inactive
same,Potency,CASKI,inactive
same,Potency,Es-2,inactive
same,Potency,HeLa,inactive
same,Potency,Hek293T,inactive
same,Potency,JEG-3,inactive
same,Potency,OV90,inactive
same,Potency,PA-1,inactive
same,Potency,SKOV3,inactive
CN1CC2CN(c3ccc4oc5ccccc5c(=O)c4c3)CC2C1 (centres undefined),max response,CRL-7250,-0.983%
same,outcome,HaCat [1],inactive
same,max response,NIH3T3 [3],-10.4%
same,outcome,HACAT [2],inactive [at 17.4 µM]
same,Potency,CAOV3,inactive
same,Potency,Es-2,inactive
same,Potency,HeLa,inactive
same,Potency,Hek293T,inactive
same,Potency,JEG-3,inactive
same,Potency,PA-1,inactive
Cc1onc(-c2ccccc2)c1C(=O)N1CCN(c2ccc([N+](=O)[O-])cc2Cl)CC1,max response,CRL-7250,-3.78%
same,outcome,HaCat [1],inactive
same,max response,NIH3T3 [3],4.81%
same,outcome,HACAT [2],inactive
same,Potency,C33A,inactive
same,Potency,CAOV3,inactive
same,Potency,CASKI,inactive
same,Potency,Es-2,inactive
same,Potency,HeLa,inactive
same,Potency,Hek293T,inactive
same,Potency,JEG-3,inactive
same,Potency,OV90,inactive
same,Potency,PA-1,inactive
same,Potency,SKOV3,inactive
C[C@]12CC[C@@H]3c4ccc(O)c(O)c4CC[C@H]3[C@@H]1CCC2=O,max response,CRL-7250,-7.43%
same,outcome,HaCat [1],inactive
same,max response,NIH3T3 [3],-17.9%
same,outcome,HACAT [2],inactive
same,Potency,C33A,inactive
same,Potency,CAOV3,inactive
same,Potency,CASKI,inactive
same,Potency,Es-2,inactive
same,Potency,HeLa,inactive
same,Potency,Hek293T,inactive
same,Potency,JEG-3,inactive
same,Potency,OV90,inactive
same,Potency,PA-1,inactive
same,Potency,SKOV3,inactive
